Source: PubChem BioAssay (EPA / NIEHS)
Active and inactive are the calls of the source. The calls were made as follows: active = hit-call score of the fitted dose curve at least 0.9, where 1 is the maximum; inactive = score below 0.9.

Assay: BSK_3C_Vis: BioMAP Diversity Plus: 3C Assay for Morphology Visualization (AID 2283025);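 also: fitted both ways so gain or loss versus DMSO counts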
Conditions: primary human endothelial cells (HUVEC)
Protocol: BSK_3C is a cell-based, multiplexed-readout assay that uses umbilical vein endothelium, a human vascular primary cell, with measurements taken at 24 hours after chemical dosing in a 96-well plate.BSK_3C_Vis is an assay component measured in the BSK_3C assay. It measures NA related to cell morphology using light microscopy technology.Data from the assay component BSK_3C_Vis was analyzed into 1 assay endpoint. This assay endpoint, BSK_3C_Vis, was analyzed with bidirectional fitting relative to DMSO as the negative control and baseline of activity. Using a type of morphology reporter, gain or loss-of-signal activity can be used to understand changes in the background control. Furthermore, this assay endpoint can be referred to as a secondary readout, because this assay has produced multiple assay endpoints where this one serves a background control function. To generalize the intended target to other relatable targets, this assay endpoint is annotated to the cell morphology intended target family, where the subfamily is cell conformation.
The levels of cell surface (or secreted, indicated by the prefix "s") biomarker endpoints were measured by ELISA. Overt cytotoxicity to cells in confluent adherent cultures (all systems other than the BT system) was assessed by measuring total protein levels using sulforhodamine B (SRB) staining in parallel cultures at the time of biomarker measurements, indicated as SRB endpoints. For proliferation assays for adherent cell types, individual cell types are cultured at sub-confluence and relative cell numbers quantified by SRB staining at time points optimized for each system (48 h: 3C and CASM3C systems; 72 h: BT and HDF3CGF systems; 96 h: SAg system). SRB was performed by staining cells with 0.1% SRB after fixation with 10% TCA and reading wells at 560 nm.Viability and proliferation of PBMC (T cells) was quantified by Alamar Blue reduction for the SAg and BT systems. For PBMC viability (referred to as PBMC Cytotoxicity within the assay endpoint names), cells were plated (75,000/well in a 96-well plate) and then chemical samples added for 1 h before addition of activators, SEB and TSST-1 (20 ng/mL final concentration each). Cells were incubated for 90 h. Then, Alamar Blue (20 uL/well) (Invitrogen, Cat DAL1100) was added for 6 h, and the plates were read with a fluorescence microplate reader at 546/580 nm (excitation/emission). For PBMC proliferation, cells were plated and activated as above but incubated for only 16 h prior to addition of Alamar Blue. Plates were read after 6 h.

SMILES	AC50	outcome
CCOC(=O)CCN(SN(C)C(=O)Oc1cccc2c1OC(C)(C)C2)C(C)C	20 µM (active)	
C=CC(Cl)CCl (stereo not given)		inactive
CN(C)C(=S)S		inactive
O=C(O)C1(c2ccc3c(c2)OC[C@H](Cc2ccc(-c4ccccc4)cc2)[C@H]3O)CCCC1		inactive
c1ccc2sc(SNC3CCCCC3)nc2c1		inactive
O=C(O)COc1cc(Cl)c(Cl)cc1Cl		inactive
Cc1cc(Cl)ccc1N		inactive
OCCN(CCO)CCO		inactive
CCOP(=S)(OCC)OP(=S)(OCC)OCC	37.5 µM (active)	
O=c1oc2ccccc2c(O)c1C(CC(O)c1ccc(-c2ccc(Br)cc2)cc1)c1ccccc1 (stereo not given)	12.6 µM (active)	
CCC(C)(C#N)N=NC(C)(C#N)CC (stereo not given)		inactive
Cc1cc(C)cc(C)c1		inactive
Cc1ccccc1OP(=O)(Oc1ccccc1C)Oc1ccccc1C	12.5 µM (active)	
Cc1c([N+](=O)[O-])c(C)c([N+](=O)[O-])c(C(C)(C)C)c1[N+](=O)[O-]	37.4 µM (active)	
Cc1cc(Cl)ccc1OC(C)C(=O)O (stereo not given)		inactive
Cc1ccc2nc3sc(=O)sc3nc2c1	9.8 µM (active)	
CC1(C)[C@H](C(=O)O[C@H](C#N)c2cccc(Oc3ccccc3)c2)[C@@H]1/C=C(\Cl)C(F)(F)F		inactive
CC(C)(C)c1ccccc1O		inactive
CCOC(=O)C(SP(=S)(OC)OC)c1ccccc1 (stereo not given)	37.5 µM (active)	
CCCCN(CCCC)C(=S)[S-].CCCCN(CCCC)C(=S)[S-].[Ni+2]		inactive

SMILES	AC50	outcome
CCCCCCCCCCCCc1cccc(S(=O)(=O)O)c1		inactive
CC(C)O.CC(C)O.OCCN(CCO)CCO.OCCN(CCO)CCO.[Ti]		inactive
O=C(N[C@H]1CN2CCC1CC2)c1ccc2c(c1)OCCO2		inactive
O=[N+]([O-])c1ccc(Nc2ccccc2)cc1		inactive
[Cl][Sn]([c]1ccccc1)([c]1ccccc1)[c]1ccccc1	0.176 µM (active)	
C#CCOC(=O)/C=C(C)/C=C/CC(C)CCCC(C)C (stereo not given)	39.8 µM (active)	
COCC(=O)N(c1c(C)cccc1C)[C@H](C)C(=O)OC		inactive
CCOP(=S)(OCC)SCS(=O)(=O)C(C)(C)C		inactive
CCOP(=O)(OCC)OC(=CCl)c1ccc(Cl)cc1Cl	37.4 µM (active)	
c1ccc(-c2cccc(-c3ccccc3)c2)cc1	13 µM (active)	
Cc1cccc(OP(=O)(Oc2cccc(C)c2)Oc2cccc(C)c2)c1		inactive
O=C(CCl)NCO		inactive
Cc1cc(C(C)(C)c2ccc(O)c(C)c2)ccc1O	18.7 µM (active)	
O=[N+]([O-])c1cccc2ccccc12		inactive
OC(Cc1ccccc1Cl)(Cn1[nH]cnc1=S)C1(Cl)CC1 (stereo not given)		inactive
Nc1ccc(N)cc1	19.9 µM (active)	
N#Cc1cccnc1		inactive
O=S(=O)(c1ccc(Cl)cc1)c1cc(Cl)c(Cl)cc1Cl	13.6 µM (active)	
CCOC(=O)CC(=O)CCl		inactive
Oc1cc(Cl)c(Cl)cc1Cl	39 µM (active)	
